# POLI inh = blocks human DNA polymerase iota activity; Q9UNA4; Pol iota fluorescent replication assay, 10 min; Potency, µM (doses to about 115 µM), most hits filed as inhibitors; 390,000 compounds, 1% hits; AID 588590
#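 Fluorescent replication assay read twice, at 0 min and 10 min after adding 50 nM (final) substrate. Enzyme (10 nM) and compounds were first incubated 15 min at room temperature; enzyme-free buffer wells were negative controls.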
# WRN helicase inh = blocks human WRN helicase | Q14191 | WRN helicase unwinding, fluorescent forked duplex, kinetic | Potency, µM (titrated, usually from 114 µM), actives largely listed as inhibitors | 360,000 compounds, 0.46% hits | AID 651768; further: nearly all actives have a fitted effect of over 55% in size
#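 Kinetic fluorescence helicase assay: unwinding of a quenched forked DNA duplex (100 nM final) with 2 mM ATP final raises red fluorescence (525/598 nm). Compounds sat 15 min at room temperature with 20 nM WRN beforehand.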
# FEN1 inh = blocks human flap endonuclease 1; P39748; Recombinant FEN1 flap cleavage, fluorescence, 15 min; Potency, µM (doses to about 114 µM), most hits filed as inhibitors; 390,000 compounds, 0.35% hits; AID 588795; further: nearly all actives have a fitted effect of over 65% in size
# Target sequence (P39748 whole entry, looked up): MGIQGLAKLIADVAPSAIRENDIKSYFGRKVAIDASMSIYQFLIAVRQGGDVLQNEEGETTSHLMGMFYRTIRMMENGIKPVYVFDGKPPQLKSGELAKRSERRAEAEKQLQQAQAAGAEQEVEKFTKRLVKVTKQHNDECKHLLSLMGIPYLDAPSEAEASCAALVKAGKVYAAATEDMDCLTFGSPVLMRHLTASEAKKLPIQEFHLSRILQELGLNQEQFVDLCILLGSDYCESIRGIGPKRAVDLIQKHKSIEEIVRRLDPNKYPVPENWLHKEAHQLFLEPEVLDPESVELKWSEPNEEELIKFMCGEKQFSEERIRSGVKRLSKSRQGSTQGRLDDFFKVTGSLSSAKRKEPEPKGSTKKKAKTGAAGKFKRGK
#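 In this screen, 50 nM flap DNA substrate was added to 10 nM FEN1 pretreated with compound for 15 min at room temperature; cleavage was followed with reads at 0 and 15 min, and Hill fitting gave concentration–response parameters.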
# POLH inh = inhibitors of human DNA polymerase eta. Q9Y253. recombinant Pol eta, fluorescent DNA replication assay. Potency, µM (highest dose often 114 µM), usual class: inhibitors. 390,000 compounds, 1.2% hits
#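 Fluorescent replication assay: 50 nM final substrate added after a 15 min room-temperature compound preincubation with 10 nM enzyme. Signal taken at 0 min and again at 10 min.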
# POLK inh = inhibitors of human DNA polymerase kappa | Q9UBT6 | purified Pol kappa, fluorescent DNA synthesis assay, 10 min | Potency, µM (doses to about 107 µM), actives largely listed as inhibitors | 400,000 compounds, 0.53% hits
#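 Inhibition of 10 nM Pol kappa is measured by a fluorescent read-out at 0 and 10 min following addition of 50 nM substrate (final), with a 15-min room-temperature compound preincubation.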
# POLB inh = inhibitors of human DNA polymerase beta; Potency, µM (doses to about 114 µM), hits mostly inhibitors; AID 485314; P06746; 340,000 compounds, 1.3% hits; Pol beta primer extension/strand displacement, fluorescence kinetic
#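 Pol beta (10 nM) was preincubated with compound for 15 min at room temperature. The reaction was then started with 50 nM substrate and read immediately and after a further 10 min at room temperature.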
# Hits are given with their value; – = inactive; ? = inconclusive; · = no result shown; ! = a repeat was not active; [ ] = remark or other dose. Only some compounds are listed: those with a hit (about 2.4% of all), similar ones and a draw of the others. The call rests on the fitted dose curve; in most records, active means well fitted curve in the direction sought with a large enough effect; inconclusive means small, poorly fitted or top-dose-only effect, or another doubt; inactive means no such curve, though single readings can be large; an effect the other way counts as inactive or inconclusive.
SMILES,POLI inh,WRN helicase inh,FEN1 inh,POLH inh,POLK inh,POLB inh
Cc1cc(/C=C/c2ccnc3ccccc23)ccc1N(C)C,–,·,?,·,–,·
CCOc1ccc(-c2nnc3ccc(SCC(=O)NCc4ccco4)nn23)cc1,?,–,–,?,–,25µM
O=C(NC1CCSC1=O)c1cccc(C(=O)NC2CCSC2=O)c1 (configuration not stated),?,–,–,?,–,50.1µM
O=C(CCS(=O)(=O)c1ccc(Br)cc1)NCc1ccc(F)cc1,–,–,–,39.8µM,?,?
Cc1ccc(CCNC(=O)C2CC(=O)N(CCc3ccc(C)cc3)C2)cc1 (configuration not stated),–,·,–,–,–,–
COc1ccc(C)cc1NC(C)C(=O)c1c[nH]c2ccccc12 (configuration not stated),–,·,–,·,–,·
CN1C=CC(=C2C=CN(C)C=C2)C=C1,·,·,·,·,–,·
O=C(NCc1ccccc1Cl)c1ccc(-n2cnc3cccnc32)cc1,–,·,–,–,–,–
COc1ccc(CN(C(=O)/C=C/c2ccco2)C2CCS(=O)(=O)C2)cc1OC (configuration not stated),79µM,–,–,–,?,–
O=C(Nc1ccccc1F)c1coc(=O)c(Br)c1,28µM,?,?,79µM,32µM,13µM
CC(C)c1ccc(Nc2ncnc3c2nc2n3CCCC2)cc1,–,·,–,–,–,–
C#CCOCCOCCOCCNc1nc(N2CCN(C(=O)CCCCCCCCCCNC(=O)[C@@H](CCSC)n3cc(CCO)nn3)CC2)nc(N2CCN(C(=O)CCCCCCCCCCNC(=O)[C@H](CO)n3cc(CCCCCN)nn3)CC2)n1,–,50µM,?,?,–,·
O=C(/C=C/c1c(F)cccc1Cl)N1CCOCC1,–,–,–,–,–,32µM
COC(=O)C1=C(C)N(CCCC(=O)O)C(=O)NC1c1cc2c(cc1[N+](=O)[O-])OCO2 (configuration not stated),13µM,–,?,50µM,45µM,10µM
Cn1cnc([N+](=O)[O-])c1SCC(=O)NN,79µM,–,–,–,?,–
CC1(C)CCC2=C(O1)c1ccccc1C(=O)C2=O,7.9µM,·,?,22µM,–,–
CS(=O)(=O)C1=NSC2=NC(=O)/C(=C\c3ccc(-c4ccccc4)o3)C(=N)N21,·,·,·,·,·,–
O=S(=O)(c1ccccc1)c1cc(O)ccc1O,–,–,–,–,–,?
COc1ccccc1CN1CCCC2(CCN(C(=O)c3ccncc3)CC2)C1,·,·,·,·,–,·
COc1ccc(/C=C2\SC(=O)N(CCc3nnc(N)s3)C2=O)cc1,20µM,–,–,45µM,?,?
CCOc1ccc(-c2c(C)nn3c(C)c(C(=O)NCC(C)c4ccccc4)cnc23)cc1OCC (configuration not stated),–,·,–,–,–,–
O=C(N/N=C/c1ccccn1)c1sc2ccccc2c1Cl,–,?,?,?,–,45µM
O=C1c2cccnc2-c2ncccc21,–,–,–,–,–,–
COc1cc2cc(CN(Cc3nnnn3Cc3ccco3)C3CCCCC3)c(=O)[nH]c2cc1OC,?,?,–,?,?,45µM
CN(CC(=O)O)c1ccc(/C=C2\C=Cc3ccccc32)cc1,–,·,–,·,56µM!,·
SMILES,POLI inh,WRN helicase inh,FEN1 inh,POLH inh,POLK inh,POLB inh
CC(C)c1ccc(NC(=O)CSc2nc(=O)n(Cc3cccnc3)c3c2CCC3)cc1,–,·,–,–,–,–
Cc1ccc(C)c(NC(=O)Cn2ncc3c([nH]c4ccccc43)c2=O)c1,–,·,–,–,–,–
COc1ccc(NC(=O)Cn2nc(C)c3c(C)n(-c4ccccc4)nc3c2=O)cc1OC,?,·,?,?,–,50.1µM
COc1ccc(C(CC(=O)NCc2ccccc2)N2Cc3ccccc3C2=O)cc1 (configuration not stated),–,·,–,–,–,–
CCOC(=O)c1sc(=S)n(-c2ccc(OC)cc2)c1C,–,–,–,–,–,–
Cc1ccc(C)c(N2CCN(C(c3ccc(F)cc3)c3nnc(-c4ccccc4)o3)CC2)c1 (configuration not stated),89µM,·,?,–,?,–
Cc1cccc(NC(=O)CN2C(=O)N/C(=C/c3ccc(-c4cccc(C(=O)O)c4C)o3)C2=O)c1,–,–,–,79µM,–,?
COc1cc2c(cc1OC)-c1cc3ccc(OC)c(OC)c3c[n+]1CC2,–,–[11.6 µM],?,–,–,·
O=C(COC(=O)C1CC(=O)N(Cc2ccccc2)C1)c1ccc(Br)cc1 (configuration not stated),–,–,–,–,–,–
O=C(O)CC1CCC(=C(Cl)Cl)C1 (configuration not stated),?,–,–,50µM,–,?
O=C(NC1CCCCCC1)c1ccco1,32µM,–[11.6 µM],–,–,89µM,–
Cc1ccc(S(=O)(=O)n2ccc3c(OCCOCCSCC(NC(=O)OC(C)(C)C)C(=O)O)cccc32)cc1 (configuration not stated),28µM,–,–,?,?,71µM
CC(C)C[C@H](NC(=O)[C@H](CO)NC(=O)[C@@H]1CCCN1C(=O)[C@H](Cc1ccc(O)cc1)NC(=O)[C@H](CC(C)C)NC(=O)[C@H](CC(C)C)NC(=O)[C@@H]1CCCN1C(=O)[C@@H](NC(=O)[C@H](CO)NC(=O)[C@H](CO)NC(=O)[C@H](CO)NC(=O)[C@H](CO)NC(=O)[C@@H]1CCCN1C(=O)[C@@H](NC(=O)[C@@H](N)CO)C(C)C)[C@@H](C)O)C(=O)N[C@@H](C)C(=O)N[C@@H](CC(C)C)C(=O)N1CCC[C@H]1C(=O)N[C@@H](C)C(=O)N1CCC[C@H]1C(=O)O,·,·,·,·,–,·
O=c1c(C(c2ccc(Cl)cc2)c2c(O)nc3n(c2=O)CCS3)c(O)nc2n1CCS2,?,–[11.6 µM],–,89µM,?,–
COc1cc(OC)c(NC(=O)CCCn2nc(C)c3sc4ccccc4c3c2=O)cc1Cl,?,·,35µM,–,?,16µM
